Measured values taken from PubChem BioAssay AID1159580 (chemical genetic matrix, 2015).
The whole screen tested about 5,500 compounds, of which about 2,000 (36%) were called active. Roughly 18% stayed inconclusive and do not appear here. Cut-off read from the data, not from the text of the source: active = normalized growth mostly below about 0.91 (no sharp cut-off); inconclusive = no clear call, values can overlap the other calls; inactive = mostly above about 0.92. The list shows a part of the results.

Experiment: chemical genetic growth profiling, strain panel (AID 1159580);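 note: tested at 20 µM; growth read once vehicle control cultures reached saturation at 30 °C; 1 = growth at the plate median or of vehicle wells; lower values mean less growth of the strain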
Conditions: S. cerevisiae deletion strains, growth OD
[1] = locus YHR030C, strain SLT2, hits give low values

Measured: normalized growth

Cc1cc(C)cc(N2C(=O)CC(Sc3ccccc3C(=O)O)C2=O)c1 (configuration not stated)
inactive: locus YAL013W, strain DEP1, hits give low values 0.955 | locus YBR229C, strain ROT2, hits give low values 0.987 | locus YDL101C, strain DUN1, hits give low values 0.953 | locus YDR150W, strain NUM1, hits give low values 0.945 | locus YEL061C, strain CIN8, hits give low values 0.961 | locus YGR078C, strain PAC10, hits give low values 1 | locus YHR087W, strain rtc3, hits give low values 0.987 | locus YJR075W, strain HOC1, hits give low values 1.01 | locus YLR058C, strain SHM2 (second series), hits give low values 0.995 | locus YMR219W, strain ESC1, hits give low values 0.996 | locus YMR263W, strain SAP30, hits give low values 0.928 | locus YNL322C, strain KRE1, hits give low values 1 | locus YPL055C, strain LGE1, hits give low values 0.876
active: locus YDL134C, strain PPH21, hits give low values 0.773 | [1] 0.668 | locus YJL187C, strain SWE1, hits give low values 0.894 | locus YJR043C, strain POL32, hits give low values 0.789 | locus YKL190W, strain CNB1, hits give low values 0.771 | locus YLR039C, strain RIC1, hits give low values 0.109 | locus YLR085C, strain ARP6, hits give low values 0.619 | locus YLR262C, strain YPT6, hits give low values 0.12 | locus YML094W, strain GIM5, hits give low values 0.849 | locus YNL153C, strain GIM3, hits give low values 0.876 | locus YNL298W, strain CLA4 (second series), hits give low values 0.711 | locus YNR030W, strain Alg12, hits give low values 0.078 | locus YOL006C, strain TOP1, hits give low values 0.27 | locus YPL241C, strain CIN2, hits give low values 0.0797 | locus YPR135W, strain CTF4, hits give low values 0.222

CN(C)C(=N)N=C(N)N
inactive: locus YAL021C, strain ccr4, hits give low values 1.01 | locus YAL026C, strain drs2, hits give low values 1.02 | locus YAL030W, strain snc1, hits give low values 0.997 | locus YBL061C, strain skt5, hits give low values 1.03 | locus YBR009C, strain hhf1, hits give low values 0.966 | locus YBR023C, strain chs3, hits give low values 1.02 | locus YBR171W, strain sec66, hits give low values 1.01 | locus YBR231C, strain swc5, hits give low values 0.997 | locus YBR279W, strain paf1, hits give low values 1.03 | locus YCL011C, strain gbp2, hits give low values 1.01 | locus YCL016C, strain dcc1, hits give low values 1.04 | locus YCL061C, strain MRC1, hits give low values 0.995 | locus YCL069W, strain vba3, hits give low values 1 | locus YCR088W, strain abp1, hits give low values 1.01 | locus YDL005C, strain med2, hits give low values 1.02 | locus YDL040C, strain nat1, hits give low values 1 | locus YDR001C, strain nth1, hits give low values 1 | locus YDR069C, strain doa4, hits give low values 0.984 | locus YDR137W, strain rgp1, hits give low values 1.05 | locus YDR159W, strain sac3, hits give low values 0.893 | locus YDR195W, strain ref2 1.02 | locus YDR297W, strain sur2, hits give low values 0.998 | locus YDR334W, strain swr1, hits give low values 0.998 | locus YDR335W, strain msn5, hits give low values 1.03 | locus YDR392W, strain spt3, hits give low values 0.858 | locus YEL003W, strain gim4, hits give low values 0.985 | locus YEL037C, strain rad23, hits give low values 1.01 | locus YEL061C, strain CIN8 (second series), hits give low values 1 | locus YER015W, strain faa2, hits give low values 1.01 | locus YER016W, strain bim1, hits give low values 1.02 | locus YER111C, strain swi4, hits give low values 1.03 | locus YER155C, strain BEM2 (second series), hits give low values 0.867 | locus YFR010W, strain ubp6, hits give low values 0.978 | locus YGL167C, strain pmr1, hits give low values 0.999 | locus YGL173C, strain kem1, hits give low values 0.993 | locus YGL227W, strain vid30, hits give low values 0.996 | locus YGL240W, strain doc1, hits give low values 0.996 | locus YGL253W, strain hxk2, hits give low values 1.04 | locus YHR013C, strain ard1, hits give low values 1.01 | locus YHR027C, strain rpn1, hits give low values 0.986 | [1] 1.02 | locus YHR079C, strain IRE1, hits give low values 0.977 | locus YHR142W, strain chs7, hits give low values 1.02 | locus YJL092W, strain hpr5, hits give low values 0.997 | locus YJL095W, strain BCK1 (second series), hits give low values 1.01 | locus YJL095W, strain BCK1, hits give low values 0.987 | locus YJL115W, strain asf1, hits give low values 1.01 | locus YJL129C, strain trk1, hits give low values 1 | locus YJL154C, strain vps35, hits give low values 1 | locus YJL164C, strain tpk1, hits give low values 0.969 | locus YJL166W, strain qcr8, hits give low values 0.982 | locus YJR066W, strain TOR1, hits give low values 0.952 | locus YKL160W, strain elf1, hits give low values 1.04 | locus YKR026C, strain gcn3, hits give low values 1 | locus YKR091W, strain srl3, hits give low values 0.998 | locus YLL001W, strain dnm1, hits give low values 0.98 | locus YLL026W, hits give low values 1 | locus YLL041C, strain sdh2, hits give low values 0.998 | locus YLR027C, strain aat2, hits give low values 0.991 | locus YLR113W, strain HOG1, hits give low values 0.954 | locus YLR221C, strain rsa3, hits give low values 0.963 | locus YLR258W, strain gsy2, hits give low values 1.03 | locus YLR262C, strain YPT6 (second series), hits give low values 0.987 | locus YLR320W, strain mms22, hits give low values 0.93 | locus YLR342W, strain FKS1, hits give low values 0.996 | locus YLR357W, strain rsc2, hits give low values 1 | locus YLR370C, strain arc18, hits give low values 1.01 | locus YLR384C, strain iki3, hits give low values 0.99 | locus YML120C, strain ndi1, hits give low values 0.992 | locus YMR058W, strain fet3, hits give low values 1 | locus YMR125W, strain sto1, hits give low values 1.01 | locus YMR129W, hits give low values 0.992 | locus YMR205C, strain PFK2, hits give low values 0.985 | locus YMR231W, strain pep5, hits give low values 1 | locus YNL071W, strain lat1, hits give low values 0.995 | locus YNL183C, strain NPR1, hits give low values 0.923 | locus YNL209W, strain ssb2, hits give low values 1.02 | locus YNL248C, strain rpa49, hits give low values 1.02 | locus YNL322C, strain KRE1 (second series), hits give low values 1.02 | locus YNR049C, strain mso1, hits give low values 0.992 | locus YOR001W, strain rrp6, hits give low values 0.948 | locus YOR070C, strain gyp1, hits give low values 1.01 | locus YOR080W, strain dia2, hits give low values 1 | locus YOR083W, strain WHI5, hits give low values 0.975 | locus YOR106W, strain vam3, hits give low values 1.02 | locus YOR231W, strain MKK1, hits give low values 0.99 | locus YOR265W, strain rbl2, hits give low values 1.01 | locus YOR270C, strain vph1, hits give low values 0.929 | locus YOR290C, strain snf2, hits give low values 1.05 | locus YPL051W, strain arl3, hits give low values 1.05 | locus YPL078C, strain atp4, hits give low values 1.05 | locus YPL106C, strain sse1, hits give low values 1.09 | locus YPL240C, strain hsp82, hits give low values 1 | locus YPL256C, strain CLN2, hits give low values 0.961
